Inconclusive results are not listed. Values without a mark were called inactive. Activity calls are given as the source filed them. Calls come from the whole dose curve; as a rule, active = well fitted inhibition curve with a large enough effect; inconclusive = small, poorly fitted or top-dose-only effect; inactive = flat fitted curve, though single readings scatter.
experiment: qHTS for Inhibitors of Plasmodium falciparum (DD2) proliferation (AID 504314); settings: P. falciparum Dd2 in erythrocytes, SYBR Green growth, 72 h; series mostly up to 6.11 µM; activity, negative = inhibition: at the top concentration
Excerpt: Plasmodium falciparum is a virulent malarial parasite that kills 1-2 million people worldwide each year. Malaria not only inflicts tremendous suffering and morbidity on the human population, but has dramatically influenced the course of civilization with profound sociological and economic implications (Shah, S. 2010). Transmitted by mosquitoes, the sporozoite form of the parasite enters the blood stream to infect hepatocytes, where they become merozoites that infect red blood cells (erythrocytes). Within erythrocytes, merozoites begin a […] cycle of growth and division, after which the parasite is released to infect new red blood cells. Gametocytes, which form within erythrocytes as well, circulate in the bloodstream and are ingested by the mosquito, thereby completing the life cycle (see CDC website). To profile malarial lines for differential chemical responses and to identify inhibitors of malarial growth, an assay that measures P. falciparum growth and replication within erythrocytes was employed. This assay uses a DNA binding fluorescent dye (SYBR Green) to detect parasite DNA following cell lysis. Because mature erythrocytes lack DNA, only Plasmodium-derived DNA is detected. The P. falciparum line cp250, derived from a malarial isolate from Cambodia, (Mu, J., et al. 2010) was added to the panel of lines, Dd2, HB3, 7G8 and GB4 in this study.
Laboratory of Assay Development and Screening Technology [ADST] and NIH Chemical Genomics Center [NCGC]
Boston University, Chemistry Department, Center for Chemical Methodology and Library Development [CMLD-BU]
NIH National Institute of Allergy and Infectious Diseases [NIAID]
ADST Assay Protocol Summary:
The 1536-well SYBR Green viability assay was based on the method of Bennett et al (2004) and described previously in 1536-well format (Yuan J., et al. 2009). For screening 3 ul culture medium was dispensed into 1536 well black clear bottom plates (Aurora Biotechnologies) using a Multidrop Combi (Thermo Fisher Scientific Inc.), 23 nL compounds in DMSO were added by a pin transfer (Cleveland, P.H. and Koutz, P.J, 2005) using a pin tool-based delivery system (Kalypsys), and 5 ul of erythrocytes infected with P. falciparum one of five lines (cp250, Dd2, HB3, 7G8 or GB4, 0.3% parasitemia, 2.5% hematocrit final concentration) were added. The plates were incubated at 37C in a humidified incubator in 5% CO2 for 72 h, and 2 ul lysis buffer (20 mM Tris HCl, 10 mM EDTA, 0.16% saponin, 1.6% triton X, 10X SYBR Green I (supplied as 10,000X final concentration by Invitrogen) was added to each well. The plates were mixed for 25 sec with gentle shaking and incubated overnight at room temperature in the dark. The following morning, fluorescence intensity at 485(14) nm excitation and 535(25) nm emission wavelengths was measured on an EnVision (Perkin Elmer) plate reader. Plate reads were normalized relative to the control inhibitor (0.29 uM artemisinin) and vehicle (DMSO) wells present on each plate and then corrected by an algorithm using vehicle-only control plates at the beginning and end of the compound plate stack.
Shah, S. (2010). The Fever: how malaria has ruled humankind for 500,000 years. New York, Sarah Crichton Books.
CDC web site, http://www.cdc.gov/malaria/about/biology/index.html
Mu, J., Myers, R.A., Jiang, H., Liu, S., Ricklefs, S., Waisberg, M., Chotivanich, K., Wilairatana, P., Krudsood, S., White, N.J., et Plasmodium falciparum genome-wide scans for positive selection, recombination hot spots and resistance to antimalarial drugs Nature Genetics 2010, 42, pp 268-271
Bennett TN, Paguio, M., Gligorijevic, B., Seudieu, C., Kosar, A. D., Davidson, E., and Roepe, P. D. Novel, rapid, and inexpensive cell-based quantification of antimalarial drug efficacy Antimicrobial Agents Chemother. 2004, 48(5): pp 1807-10
Yuan J, Johnson RL, Huang RL, Wichterman J, Jiang HY, Hayton K, Fidock DA, Wellems TE, Inglese J, Austin CP, Su XZ. […]
Potency is the fitted concentration of half-maximal effect.

Structure (SMILES) | activity, negative = inhibition | Potency
O=C(NCCOc1ccccc1)O[C@@H]1C(=O)c2cc(Br)ccc2O[C@H]1c1ccc2c(c1)OCO2 | -9.94% | 
C#CCN1C(=O)[C@]2(OCCC=C[C@H]2C)c2ccccc21 | -7.73% | 
CCCCCCCC=CC1=CC2(C)CC1(C)C(CCCCCCC)CC2=O (stereo not given) | -1.25% | 
COC(=O)[C@H](COC(C)(C)C)NC(=O)O[C@@H]1C(=O)c2cc(Br)ccc2O[C@H]1c1ccc2c(c1)OCO2 | -9.8% | 
COC(=O)N[C@@H](c1ccccc1)C(C(=O)OC)C(=O)OC | -3.57% | 
COCC=CC1=CC2=CC(=O)C(C)(OC(=O)c3cnc4ccccc4n3)C(=O)C2=CN1CC1CC1 (stereo not given) | -9.84% | 
C=CCNC(=O)[C@H]1C=C(OC)C(=O)C[C@H]2c3ccccc3C[C@]12C | -5.48% | 
COCCN1C(=O)CC[C@@]23C1=NC(C(=O)OC)=C(C(=O)OC)[C@@H]2N(C)c1ccccc13 | -4.63% | 
CC1(OC(=O)CCc2ccccc2)C(=O)C=C2C=C(c3ccsc3)OC=C2C1=O (stereo not given) | 4.88% | 
COC(=O)c1c(C(=O)OC)c2c3ccccc3cc(C3CC3)n2c1C(=O)OC | -5.82% | 
C#CCN1C(=O)CC[C@@]23C1=NC(C(=O)OC)=C(C(=O)OC)[C@@H]2N(Cc1ccccc1)c1ccccc13 | -4.43% | 
CC(C)OC(=O)[C@@H]1CC[C@H](C)[C@@H](CCC[C@@H]2CC=C[C@H](CC#N)O2)O1 | -1.43% | 
CCOC(=O)CN1C(=O)[C@]2(O[C@H](C)CC3=CCCC32)c2c(Br)cccc21 (stereo not given in full) | -2.38% | 
COC(=O)[C@H]1[C@@H](c2ccccc2)NC(=O)O[C@@H]1C | -1.26% | 
COC(=O)N[C@H](CC(C)=O)c1cccs1 | -1.69% | 
COc1ccc(O[C@H]2C=C[C@@H](c3ccccc3)O[C@H]2CON=C[C@@H](C)[C@H](OCc2ccccc2)C(C)C)cc1 | -10.5% | 
CC1(OC(=O)C2CCCC2)C(=O)C=C2C=C(c3ccsc3)N(C(CO)CO)C=C2C1=O (stereo not given) |  | inactive
COCCN1C(=O)NC(c2ccccc2)C(C(=O)OC)=C1C (stereo not given) | -0.745% | 
COC(=O)C1=C(C(=O)OC)[C@@H]2N(C)c3ccc(OC)cc3[C@@]23C[C@@H](C(=O)OC)N(C(=O)c2cc(C)oc2C)C3=N1 |  | inactive
COc1cccc([C@@H]2Oc3ccc(Br)cc3C[C@@H]2OC(=O)N[S+](=O)([O-])c2ccc(C)cc2)c1 | -2.63% | 

Structure (SMILES) | activity, negative = inhibition | Potency
COc1ccc([C@]23Cc4c(ccc5ccccc45)[C@H](O2)c2c(cc(-c4ccccc4)oc2=O)O3)cc1 | -9.68% | 
C[C@H](NC(=O)N1CCc2nc(COc3ccccc3)c3c(c2C1)CO[C@@H](C)C3)c1ccccc1 | -0.0576% [at 1.12 µM] | 
CCCCCCCc1cc2c(cn1)C(=O)C(C)(OC(C)=O)C(O)=C2Cl (stereo not given) |  | 1890 nM (active)
C#CCCOC(=O)N1C2=NC(C(=O)OC)=C(C(=O)OC)[C@@H]3Nc4ccccc4[C@]23C[C@H]1C(=O)OC |  | inactive
COc1ccc2c(c1)C(=O)[C@H](OC(=O)Nc1cc(OC)c(OC)c(OC)c1)[C@@H](c1ccc(OC)c(Br)c1)O2 | -9.09% | 
CC(C)CON=C1C[C@@H](O)[C@@H](O)[C@@H]2[C@H]3C(=O)N(Cc4ccc5c(c4)OCO5)C(=O)[C@@H]3CC[C@@H]12 | -11.1% | 
CCCCCCCc1cc2ccccc2c2c(C=O)c(CCCC)c(C(=O)OC)n12 | -12.3% | 
COC(=O)[C@@]1(Cc2ccccc2-c2ccco2)C=C[C@H](C)[C@@H](c2ccccc2)N1C(=O)C(F)(F)F | -7.45% | 
CCN(CC)CCCN1C(=O)C2=C(C1=O)C1N(C)c3ccccc3[C@@]13C[C@@H](CO)N(C(=O)CCC(=O)OC)C3=N2 (stereo not given in full) | -5.65% | 
COC(=O)N[C@@H](C=Cc1ccccc1)[C@@H](C)[N+](=O)[O-] | -0.645% | 
C=CCOC(=O)N[C@@H](c1coc2ccccc2c1=O)[C@@H](C)C=CCC(=O)OC | -3.19% | 
O=C1C2=C(C(=O)c3ccccc31)[C@H]1O[C@](CCCCN3C(=O)c4ccccc4C3=O)(Cc3c1ccc1ccccc31)O2 |  | 1500 nM (active)
COC(=O)N1C2=C(c3ccccc3[C@@H]1CC(=O)O)[C@@H]1O[C@@H](C2)c2ccccc21 | 0.0333% | 
CCOC(=O)NN=Cc1ccccc1-c1cc(OC)ccc1OC | -3.1% | 
COc1cc(O)c(C(=O)C=Cc2ccc3c(c2)OCO3)c(OC)c1 | -7.65% | 
C[C@@H](ON=C1[C@H]2CCn3c(=O)n(-c4ccccc4)c(=O)n3[C@@H]2[C@H](O)[C@@H]2O[C@H]12)c1cn([C@@H]2COC[C@@H]2O)nn1 | -3.07% | 
CC(C)OC(=O)[C@H]1O[C@H](CCCCOCc2ccccc2)[C@@H](C)[C@H]2O[C@H]21 | -7.7% | 
COC1=C[C@H](C(=O)NCc2ccccn2)[C@H](C)[C@@H](c2ccccc2)CC1=O | -6.07% | 
C=CCN1c2ccccc2[C@]23CCC(=O)N(CC(=O)OC)C2=NC(C(=O)OC)=C(C(=O)OC)[C@H]13 | 2.02% | 
CCCCCCCc1cc2ccccc2c2c(C(=O)OC)c(C)c(C(=O)OC)n12 | -12.3% | 
